D1 agonist = Allosteric Agonists of the Human D1 Dopamine Receptor: qHTS. HEK293 T-REx D1 cells, calcium flux, agonist mode. D(1A) dopamine receptor (Homo sapiens), P21728. activation, % at 2 µM. 1% of 360,000 active
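Agonism was scored from calcium flux recorded over 180 s (1 read/s) after pintool compound addition, following a 10-cycle baseline. Cells were inducible force-coupled HEK293 TREx D1, plated overnight at 30 C and loaded with no-wash calcium dye.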
GRP78 ERSR act = qHTS for Inducers of the Endoplasmic Reticulum Stress Response (ERSR) in Human Glioma: qHTS; AID 602332, 2012; U87-MG GRP78 promoter luciferase reporter, 16 h; Potency, µM, hits mostly activators; 0.02% of 420,000 active; active = well fitted activation curve with a large enough effect; also: series mostly up to about 76 µM; nearly all actives have a fitted effect of over 35% in size
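Stably transfected U87-MG glioma cells carrying a GRP78-based luciferase sensor; 16 h compound incubation. Luminescence end-point read 10 min after Bright-Glo addition at room temperature.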
D1 potentiator = Potentiators of Human D1 Dopamine Receptor: qHTS; D(1A) dopamine receptor (Homo sapiens), P21728; 0.036% of 360,000 active; potentiation, % at 10 µM; HEK293 TREx D1 cells, calcium flux, dopamine EC20 potentiation; in the data active = potentiation above about 30%
TRHR ag = qHTS for Small Molecule Agonists and Allosteric Enhancers of Human TRH Receptor: Primary Screen for Agonists. AID 493084, 2011. activation, % at 2 µM. 0.18% of 360,000 active. TRHR cells, calcium flux fluo-8, FDSS agonist mode
Target sequence (P34981 whole entry, looked up): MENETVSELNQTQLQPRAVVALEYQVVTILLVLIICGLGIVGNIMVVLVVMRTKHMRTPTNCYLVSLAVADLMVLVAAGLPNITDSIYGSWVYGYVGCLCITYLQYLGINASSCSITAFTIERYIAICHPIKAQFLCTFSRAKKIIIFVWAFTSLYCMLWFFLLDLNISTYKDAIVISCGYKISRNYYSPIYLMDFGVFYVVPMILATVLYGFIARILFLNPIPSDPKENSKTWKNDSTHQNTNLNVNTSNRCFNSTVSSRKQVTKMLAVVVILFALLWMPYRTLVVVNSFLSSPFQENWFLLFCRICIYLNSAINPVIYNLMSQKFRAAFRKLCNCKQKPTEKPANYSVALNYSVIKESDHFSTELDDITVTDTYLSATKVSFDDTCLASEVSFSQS
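Fluo-8-loaded TRHR cells; 10 s baseline, compound added, kinetic Ca2+ fluorescence read 1/s, agonist mode.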
TRHR enhancer = qHTS for Small Molecule Agonists and Allosteric Enhancers of Human TRH Receptor: Primary Screen for Enhancers; Thyrotropin-releasing hormone receptor (Homo sapiens), P34981; TRHR cells, fluo-8 calcium fluorescence, EC20 TRH enhancement; enhancement, % at 2 µM; 0.66% of 360,000 active; in the data active = enhancement above about 30%
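TRHR-expressing cells loaded with fluo-8 calcium dye were read kinetically (ex 480/em 530) during compound addition, then stimulated with an EC20 of TRH (10 nM final). Enhancement of the Gq-mediated intracellular calcium response was scored.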
D1 antag = Antagonist of Human D 1 Dopamine Receptor: qHTS; HEK293 TREx D1 cells, calcium flux, dopamine EC80; active compounds read low; AID 504652, 2011; 3.2% of 360,000 active; activity change, negative = inhibition, % at 10 µM; in the data active = activity change below about -30%
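After overnight tetracycline induction at 30 C, force-coupled D1 HEK293 cells took up a no-wash calcium dye at room temperature. Compounds were added and monitored 180 s, and the response to EC80 dopamine was then recorded.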
Large screens that a line does not name were inactive; ! = repeats disagree. An excerpt weighted towards active compounds, which were near 4% of everything screened. Rule as the data show it, unless noted: active = activation above about 30%; inactive = the rest.

CCc1nc2nc(C)c(NS(=O)(=O)c3ccc(C(C)(C)C)cc3)c(=O)n2[nH]1	D1 antag -72
Cc1cccc(NC(=O)Cn2cc(C(=O)C3CCCCC3)c3ccccc32)c1	D1 antag -30
CN1CCC(Oc2ccccc2Sc2ccc(C(F)(F)F)cc2)CC1	D1 agonist 52, D1 antag -58
Cc1nc2cnc(Oc3cccc(Cl)c3)nc2n(CCC#N)c1=O	none (no result: D1 agonist, D1 potentiator, TRHR ag, TRHR enhancer, D1 antag)
Cc1ccc(NC(=O)COc2ccc(CCO)cc2-n2nc3ccccc3n2)cc1C	D1 antag -72
COc1ccccc1N(CC(=O)NCCSCc1ccc(Cl)cc1)S(C)(=O)=O	D1 antag -58.3!
CC(=O)N(C1=C(O)c2ccccc2C(=O)C1=O)C1CCCCC1	D1 antag -38
Oc1ccc(/C(Cc2ccc3ccccc3n2)=N\Nc2ccccc2)c(O)c1	none
N#Cc1nc(NCC(F)F)c2ncn(-c3cc(F)cc(F)c3)c2n1	none (no result: GRP78 ERSR act)
CC(C)(C)[C@H]1CCC(=O)N(CCSc2ccc(Br)cc2)CC1	none (no result: D1 agonist, D1 potentiator, TRHR ag, TRHR enhancer, D1 antag)
COC(=O)c1ccc(OCC(O)CN2C(=O)c3ccccc3S2(=O)=O)cc1 (configuration not stated)	D1 antag -40
O=C(NC1=NCCS1)c1cc(Cl)ccc1Cl	TRHR enhancer 39
CCC(=O)NNC(=O)CCC(=O)Nc1ccccc1	none (no result: GRP78 ERSR act)
COc1ccccc1Cn1c(/C=C/c2ccccc2)nc2ccccc21	D1 antag -31.5
O=C(Cc1ccc(Br)cc1)Nc1cccc(-c2cn3c(n2)SCC3)c1	D1 antag -41
CCCOc1ccc(-c2c(C(=O)N/N=C/c3ccc(C)cc3)nnn2-c2nonc2N)cc1	none
c1ccc2[nH]c3cc4ncnc4cc3nc2c1	D1 agonist 33
COc1cc(=O)n2c(c1C(=O)NCc1ccc3c(c1)OCO3)CCN(C(=O)c1ccccc1F)CC2	none (no result: D1 agonist, D1 potentiator, TRHR ag, TRHR enhancer, D1 antag)
C=CCC1S/C(=N/N=C/c2cccs2)NC1=O (configuration not stated)	none
CC(=O)C[C@H](O)[C@@H](NC(=O)OC(C)(C)C)C(C)C	none (no result: D1 agonist, D1 potentiator, TRHR ag, TRHR enhancer, D1 antag)
Clc1ccc(OCCCCN2CCCCC2)cc1	D1 antag -39
Cc1ccc(Oc2ccc(S(=O)(=O)N3CCOCC3)cc2C(N)=O)cc1C	none
Nc1c(C(=O)Nc2nccs2)sc2nc(-c3cccs3)cc(C(F)(F)F)c12	D1 agonist 116
COc1ccc(S(=O)(=O)NCc2cccs2)cc1	D1 antag -32.5
CC(=O)c1c(C)[nH]c(C(=O)CN2C(=O)NC(C)(c3ccc4c(c3)OCO4)C2=O)c1C (configuration not stated)	none
COc1cccc(C(=O)Nc2c3c(nn2-c2ccc(Cl)cc2)CS(=O)(=O)C3)c1	D1 antag -33
C=CCN(c1ccccc1)S(=O)(=O)c1cccc(C(=O)OCC(=O)NC2CC2)c1	D1 antag -33.6
Fc1ccc(-n2c(=S)[nH]c3cccnc32)cc1	D1 antag -33
CN1CCN(C(=O)CCS(=O)(=O)c2cc3c(cc2Cl)NC(=O)CO3)CC1	TRHR enhancer 39
COC(=O)CN1C(=O)S/C(=C/c2ccc(N3CCCCC3)o2)C1=O	D1 agonist 57.0, TRHR ag 55.6
CCOc1ccc(C2N(c3ccc(Cl)cc3)C(=O)C3CCCN32)cc1OC (configuration not stated)	D1 antag -42
Cc1nc2ccccc2n1CC(O)COC1CCCCC1 (configuration not stated)	D1 antag -72
CCNc1nc(C#N)nc(Nc2ccccc2)n1	none (no result: D1 agonist, D1 potentiator, TRHR ag, TRHR enhancer, D1 antag)
Cc1nnc(SC(C)C(=O)Nc2nccs2)s1 (configuration not stated)	D1 antag -33.4
CCOC(=O)C1CCCN(S(=O)(=O)c2ccc3c(c2)N(C(C)=O)CCO3)C1 (configuration not stated)	none
O=C(CCS(=O)(=O)c1cc2c(cc1Cl)NC(=O)CO2)NCCc1ccccc1	none
CCOC(=O)N1CCN(Cc2ccc3c(c2)CN(C(=O)c2ccc4ncccc4c2)CCO3)CC1	none (no result: D1 agonist, D1 potentiator, TRHR ag, TRHR enhancer, D1 antag)
CCCc1nnc(NC(=O)c2cc3ccccc3oc2=O)s1	none
CCn1c(C(=O)NCc2ccc(F)cc2)cc2oc3ccccc3c21	none
Cc1ccc(S(=O)(=O)N(C)C)cc1NC(=O)COC(=O)CC1CCCC1	none
N#C/C(=C\c1ccc(Sc2nc3ccccc3[nH]2)o1)c1ccccc1	D1 antag -34
COc1ccc(O)c(CN2CCCC(C(=O)Nc3cccc(-n4cccn4)c3)C2)c1 (configuration not stated)	D1 antag -68
COCc1c(C(=O)N2CCN(C(C)C)CC2)cnn1-c1nccc(-c2cc(C)sc2C)n1	none (no result: D1 agonist, D1 potentiator, TRHR ag, TRHR enhancer, D1 antag)
CCc1ccc(N(CC(=O)NC2CC2)S(=O)(=O)c2ccc(C)cc2)cc1	D1 antag -43
O=[N+]([O-])c1cc(C(F)(F)F)cc([N+](=O)[O-])c1N1CCN(S(=O)(=O)c2ccccc2)CC1	D1 antag -32.3
CCCCN(Cc1nc2ccccc2c(=O)[nH]1)C(=O)COc1ccc(F)cc1Cl	D1 antag -42
CCN(CC)S(=O)(=O)c1ccc(C(=O)Nc2nnc(C(C)C)s2)cc1	D1 antag -39.8
CCN(Cc1ccccc1)C(=O)CCc1nc(CN2CCN(C(=O)c3ccc([N+](=O)[O-])cc3)CC2)no1	none
O=C(c1ccccc1)c1cnc[nH]1	TRHR enhancer 30
Cc1ccc(S(=O)(=O)N(CC(=O)Nc2ccc(C(C)C)cc2)Cc2ccccc2)cc1	none
N/C(=N\OC(=O)c1cccc(Cl)c1)c1ccccn1	D1 antag -38.5
c1ccc(-c2nc(-c3cccnc3)n[nH]2)cc1	none (no result: GRP78 ERSR act)
CCc1ccc(NC(=O)CSc2n[nH]c(C)c2[N+](=O)[O-])cc1	D1 antag -48
Cc1ccc(Cl)cc1N1CCN(C(=O)Cc2c(C(=O)O)[nH]c3ccc(Cl)cc23)CC1	GRP78 ERSR act 32µM
O=[N+]([O-])c1ccc(CN2CCSCC2)cc1	D1 antag -32.8
COc1ccc(CNC(=O)CCn2c(=O)c3cccn3c3ccc(F)cc32)cc1OC	D1 antag -43.0
OCC[C@H]1C[C@@H](O)[C@H](O)[C@@]2(Cc3ccccc3CO2)O1	none
